Compounds with a hit are over-represented: about 2.4% of the library has one in this group of screens.
TMEM16A act: mouse TMEM16A channel activation, primary screen. B-score at 10 µM. hit rate 0.3% among 340,000. HEK293 TMEM16A/YFP-H148Q/I152L, iodide quench fluorescence; stronger effect = lower value. AID 623877;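 active = fluorescence-ratio B-score plate-corrected deviation score at least 3 library SD below zero, with starting fluorescence score within 5 deviations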;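 also: channel opened by trigger with iodide after compound preincubation; score built on the fluorescence ratio of max minus min over baseline; more negative score means more quench and so TMEM16A activation or potentiation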
CHT block: inhibits the human high affinity choline transporter. CHT-expressing cells, membrane potential dye, choline response; stronger effect = lower value. Q9GZV3. B-score at 10 µM. hit rate 0.86% among 310,000;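 active = B-score over 3 SD under the library average, and starting fluorescence ratio not unusually high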;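 also: choline stimulus applied at its EC90 after an EC20 pre-addition; B-score computed on integrated fluorescence ratio after choline addition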
CHT allo act: human CHT allosteric activation. Q9GZV3. CHT-expressing cells, membrane potential dye, choline EC20; stronger effect = higher value; LV-AA mutant CHT in HEK293 cells. B-score at 10 µM. hit rate 0.49% among 310,000;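 active = initial fluorescence not abnormally high and integrated response B-score, plate-corrected, over 3 SD above library mean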
TMEM16A inh: inhibitors of mouse TMEM16A calcium-activated chloride channel; Q8BHY3; HEK293 TMEM16A/YFP iodide influx fluorescence, ionomycin; normalized B-score (activity score, 25-100; higher = stronger inhibition) at 10 µM; hit rate 1.2% among 310,000;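 active = ratio plate-corrected score three or more library SD toward inhibition, starting fluorescence score within five deviations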;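 also: score derived from kinetic fluorescence span divided by baseline fluorescence per well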
TMEM16A reconf: reconfirmed blocker of mouse TMEM16A calcium-activated chloride channel. shares compounds with TMEM16A inh. HEK293 TMEM16A/YFP-H148Q, iodide quench fluorescence; ionomycin added to raise cell calcium. inhibition, % at 10 µM. hit rate 39% among 2,300. AID 652189;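 active = mean duplicate percent inhibition, scaled so buffer wells are 0 and the reference blocker 100, over three buffer SD above buffer mean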
TMEM16A Ca cntr: counter-screen for TMEM16A inhibitors: effect on calcium mobilization; TMEM16A/YFP HEK293, Fluo4 calcium mobilization; shares compounds with TMEM16A inh; hit rate 2% among 2,300; calcium response (% of ionomycin), % at 10 µM; AID 652231;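 active = duplicate-averaged calcium signal over 20% of the ionomycin maximum, relative to buffer baseline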;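 also: each well's signal is peak minus trough fluorescence divided by its pre-addition baseline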
YFP-HEK293 quench: parental YFP-HEK293 iodide quench counter-screen activity. 2,300 tested, under 10 active. YFP ratio F(max-min)/F0 at 10 µM. ionomycin. shares compounds with TMEM16A inh;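 active = yellow fluorescent protein signal ratio exceeding the buffer control mean by over 5 SD of those controls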;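 also: ratio is mean of duplicate wells from kinetic YFP trace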
ClC-1 rat inh: blocks the rat ClC-1 voltage-dependent chloride channel; CHO ClC-1-YFP, iodide influx fluorescence quench; iodide control reads 0, buffer control 100; 2,300 tested, under 10 active; ratio percent, % at 10 µM; shares compounds with TMEM16A inh;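 active = duplicate-mean ratio percent above the mean of iodide-only control wells, which defines zero, plus 5 of their SD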;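 also: higher percent means stronger block of ClC-1 iodide influx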
Target sequence (P35524 whole entry, looked up): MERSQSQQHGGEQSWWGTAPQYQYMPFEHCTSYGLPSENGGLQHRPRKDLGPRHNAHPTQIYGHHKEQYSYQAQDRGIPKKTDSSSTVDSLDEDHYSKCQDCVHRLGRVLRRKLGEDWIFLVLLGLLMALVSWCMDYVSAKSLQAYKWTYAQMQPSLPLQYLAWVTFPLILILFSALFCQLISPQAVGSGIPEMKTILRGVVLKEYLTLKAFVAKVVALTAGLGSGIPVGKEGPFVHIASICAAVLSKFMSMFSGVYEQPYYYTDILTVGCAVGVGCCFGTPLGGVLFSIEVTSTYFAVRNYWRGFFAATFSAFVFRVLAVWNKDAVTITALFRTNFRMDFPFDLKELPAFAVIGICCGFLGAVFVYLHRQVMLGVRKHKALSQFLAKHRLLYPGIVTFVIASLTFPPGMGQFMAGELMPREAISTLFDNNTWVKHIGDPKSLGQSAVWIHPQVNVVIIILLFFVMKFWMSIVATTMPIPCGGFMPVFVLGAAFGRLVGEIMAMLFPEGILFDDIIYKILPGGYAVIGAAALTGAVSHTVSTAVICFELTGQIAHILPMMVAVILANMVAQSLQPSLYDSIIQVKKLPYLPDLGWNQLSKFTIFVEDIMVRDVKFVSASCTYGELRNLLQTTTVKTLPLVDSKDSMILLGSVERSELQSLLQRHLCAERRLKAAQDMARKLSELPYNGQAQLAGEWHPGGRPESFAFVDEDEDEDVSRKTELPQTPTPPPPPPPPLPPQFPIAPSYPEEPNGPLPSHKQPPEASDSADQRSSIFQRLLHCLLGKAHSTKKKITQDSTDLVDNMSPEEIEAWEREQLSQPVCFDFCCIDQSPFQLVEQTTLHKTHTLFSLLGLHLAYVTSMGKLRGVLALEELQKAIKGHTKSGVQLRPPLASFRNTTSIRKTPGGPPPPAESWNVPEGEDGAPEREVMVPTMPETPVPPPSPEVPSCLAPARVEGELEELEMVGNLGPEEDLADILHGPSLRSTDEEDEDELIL
Large screens that a line does not name were inactive (follow-up assays come after a bar, where shown).

CCCOc1ccccc1C1CC(=O)Nc2cc3c(cc21)OCCO3 (configuration not stated)	TMEM16A inh 100 | TMEM16A reconf 25.5% | TMEM16A Ca cntr inactive | YFP-HEK293 quench inactive | ClC-1 rat inh inactive
Cc1nc(SCc2ccc(Cl)c(Cl)c2)ncc1C(=O)O	TMEM16A inh 25 | TMEM16A reconf 22% | TMEM16A Ca cntr inactive | YFP-HEK293 quench inactive | ClC-1 rat inh inactive
Cc1cccc(N(CC(N)=O)C2SC(=O)NC2=O)c1 (configuration not stated)	none
COc1ccc(C(CC(=O)Nc2ncccc2C)N2Cc3ccccc3C2=O)cc1 (configuration not stated)	none
COC(=O)c1ccc(C(=O)OC)c(NS(C)(=O)=O)c1	TMEM16A inh 25 | TMEM16A reconf inactive | TMEM16A Ca cntr inactive | YFP-HEK293 quench inactive | ClC-1 rat inh inactive
CCCC[n+]1c(C)sc2cc(OC)ccc21	none
CSc1nc(NCC(C)C)c2c3c(sc2n1)CN(C)CC3	none
O=C(CCN1CCOCC1)Nc1ccccc1	TMEM16A inh 100 | TMEM16A reconf inactive | TMEM16A Ca cntr inactive | YFP-HEK293 quench inactive | ClC-1 rat inh inactive
O=C(Nc1cccc2cccnc12)c1ccc(Br)cc1Br	none
C=CCOC(=O)C1=C(C)NC(C)=C(C(=O)OCC=C)C1c1ccco1	none | TMEM16A reconf inactive | TMEM16A Ca cntr inactive | YFP-HEK293 quench inactive | ClC-1 rat inh inactive
CS(=O)(=O)N(CC(=O)NCCSCc1ccccc1)c1ccccc1	none
Cc1nnc(SCC(=O)c2cc(C)n(-c3ccc4c(c3)OCO4)c2C)s1	TMEM16A act -6.1, TMEM16A inh 25 | TMEM16A reconf inactive | TMEM16A Ca cntr 21% | YFP-HEK293 quench inactive | ClC-1 rat inh inactive
COc1cccc(NC(=O)CCN2CCOCC2)c1	none
CCOC(=O)CSc1cc(CS(=O)(=O)c2ccccc2)nc(-c2ccccc2)n1	none
Cc1cc(C)nc(/N=C(\N)Nc2ccc(OCCC(C)C)cc2)n1	TMEM16A inh 100 | TMEM16A reconf 29% | TMEM16A Ca cntr 56% | YFP-HEK293 quench inactive | ClC-1 rat inh inactive
CN(C)S(=O)(=O)c1cccc(NC(=O)CSc2ncnc3ccccc23)c1	TMEM16A inh 25 | TMEM16A reconf inactive | TMEM16A Ca cntr inactive | YFP-HEK293 quench inactive | ClC-1 rat inh inactive
Cc1nn(C(=O)N(C)C)c(C)c1CN1C(=O)c2ccccc2C1=O	none
CC(C)c1ccc(Nc2c([N+](=O)[O-])c(=O)n(C)c3ccccc23)cc1	none
Cn1c(SCC(=O)Nc2ccc3c(c2)OCCO3)nnc1-c1ccco1	TMEM16A inh 100 | TMEM16A reconf inactive | TMEM16A Ca cntr inactive | YFP-HEK293 quench inactive | ClC-1 rat inh inactive
Cn1nc(CC(=O)Nc2ccc(N3CCN(C(=O)OC(C)(C)C)CC3)cc2)c2ccccc2c1=O	TMEM16A inh 25 | TMEM16A reconf inactive | TMEM16A Ca cntr inactive | YFP-HEK293 quench inactive | ClC-1 rat inh inactive
CC(N)=Nc1ccc([N+](=O)[O-])cc1	none
COc1cc(NCCCC(C)N)c2ncccc2c1 (configuration not stated)	none (no result: CHT block, CHT allo act, TMEM16A inh)
Cc1cccc(N2CCN(C(=O)CN3CCOc4ccccc43)CC2C)c1 (configuration not stated)	TMEM16A inh 25 | TMEM16A reconf inactive | TMEM16A Ca cntr inactive | YFP-HEK293 quench inactive | ClC-1 rat inh inactive
O=C(O)c1ccc(N/N=C/C=C/c2ccc([N+](=O)[O-])o2)cc1	none
CC(Cc1cccs1)NC(=S)Nc1ccc(Cl)cc1 (configuration not stated)	TMEM16A inh 25 | TMEM16A reconf 38% | TMEM16A Ca cntr inactive | YFP-HEK293 quench inactive | ClC-1 rat inh inactive
Cc1ccc(C(=O)N/N=C/c2cn(Cc3ccccc3)c3ccccc23)cn1	TMEM16A inh 25 | TMEM16A reconf inactive | TMEM16A Ca cntr inactive | YFP-HEK293 quench inactive | ClC-1 rat inh inactive
